Whole data set: some 33,000 sequences, median “E-score (-0.5 to 0.5)” near -8e-05, cut for the highest 2% near 0.23. What follows is part of a selection rich in the highest values, with near analogues and random picks from the rest.
target: T1, Nrg2 (UniProt P38082); assay: PBM E-score (8-mer binding enrichment) (E-score (-0.5 to 0.5)); higher = stronger / more preferred TF binding; details: protein concentration: 100 nM; construct: GST-full length
T1 sequence: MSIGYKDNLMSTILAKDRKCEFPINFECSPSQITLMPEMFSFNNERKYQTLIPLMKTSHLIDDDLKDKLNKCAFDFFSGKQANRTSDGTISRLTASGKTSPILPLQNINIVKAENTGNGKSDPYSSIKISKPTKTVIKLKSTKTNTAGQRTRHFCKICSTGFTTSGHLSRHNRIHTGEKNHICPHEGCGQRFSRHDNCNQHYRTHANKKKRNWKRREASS
Procedure, shortened: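 Full-length yeast transcription factors or their DNA-binding domains, GST-tagged and expressed with PURExpress, were applied at about 100-200 nM to universal all-10-mer Agilent arrays. These arrays had been made double-stranded by primer extension on fresh or once-stripped slides. Detection used fluorescent anti-GST, normalisation used masliner, and E-scores for ungapped eight-base words pooled with reverse complements came from the Universal PBM Analysis Suite.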

Sequence	PBM E-score
ATGTAGTA	0.154
ATGGAATA	0.235
AGAACCTC	-0.232
ACTTGTCA	0.0495
ACACTATG	0.0263
GGCCGCCA	0.0869
GAATATTA	0.232
CTCCCTTA	-0.202
ACCCTTGC	0.268
GTAATTGA	0.00642
GGTCTAGA	-0.109
AATATTCA	0.144
AACCCCAT	0.07
CTCATTAA	0.173
CCCGCCAA	-0.175
GTGACAAC	0.112
ATTAACCG	0.107
CAGGACTG	-0.241
CACAAGAG	0.14
AACTAAGT	0.168
AGCTTGTA	-0.00311
TAAAACTA	0.0863
CAGGGACC	0.4
CAGATATG	0.159

Sequence	PBM E-score
CGCCTAGC	-0.315
TACACCTA	0.0327
ACTACTAT	0.27
ATCCGAAC	0.0668
GCATTAAA	0.136
AACTCGGA	0.13
CTGATCTA	0.00323
AATCCCTA	0.154
AACCTGGA	-0.00995
CATTAGTA	0.112
CCCTGCAA	0.162
GAATAACA	0.265
AACATAAC	0.134
ACAAAACA	0.119
CTATGGCA	-0.0101
CATTTGAA	0.0105
AGAGCTAC	0.00658
CAATACAA	0.275
CTCCTGTA	-0.111
TACCCTCA	0.00099
GCAAGAGA	-0.12
AGTGAAAG	-0.0491
CGTAGGAA	-0.0744
GCCTAAGA	-0.0546

Sequence	PBM E-score
ATTTCCAC	0.255
AAATAGAG	-0.0562
GACAGTAA	0.0902
ATTGCGAG	0.0375
ACGGTTCG	-0.169
TAATCAGA	0.133
CCCCTGAA	0.356
GGGGTCAC	-0.0806
CGAATCAA	0.22
CTTGTTAA	0.0818
ATGAGGTC	-0.142
GATTCGAA	0.256
ACAGGGCC	0.295
ATTTATTA	0.273
AACAATAC	0.202
CCGCCCGA	0.148
ACCCCTTA	0.178
ATGGCCTA	0.00552
ACCTTAGC	0.025
GACCCTAC	0.184
ATTCCCAA	0.0933
GTGCTGTA	-0.0149
AGTAATAC	-0.0266
AACTAATA	0.354

Sequence	PBM E-score
CGGGACCC	-0.0126
GACCAGTA	-0.174
GAAACACC	0.0146
ATTTGCTC	0.156
ATTGATAC	0.274
ACAAGAAT	0.0779
ACCTACAT	0.00858
GCTATTCC	-0.0857
CCCATGGA	-0.00741
AGGCCGGG	-0.266
ATTTCCCG	0.264
CTTCGGAC	0.0444
CAAAGAAA	0.0775
CTTAGGAA	-0.0218
AAATCGCG	0.233
CTATACAA	-0.0419
CGGCGCCA	0.0132
AATCCCCT	0.0153
GGGACAAA	0.11
ACCCGCGG	0.275
GCGACCAA	0.248
AGTCCCAC	-0.079
ACCCTGCC	0.0806
AGATCTAT	-0.0448

Sequence	PBM E-score
CCCCTGTA	0.144
CGTCAGGA	-0.112
GAAGGAAA	-0.238
AAGACGTG	-0.0832
AGGCGGGG	0.0214
TCCAGACA	-0.0642
CGTACTTA	0.115
AAGCTATC	0.153
ACTTCGAC	-0.0444
ACCTGTGC	-0.0445
ACTCGAGG	0.162
TATAAATA	0.255
AAAACGCG	0.285
AGGGACCT	0.382
GAATGAGA	0.114
CGCGAACA	0.264
AACCCCTA	0.25
CTTTCACC	-0.0112
TCCTGAGA	-0.0364
CACGTAGG	-0.156
TAATTATA	0.319
CTCACGCC	0.0298
AATTAGTC	0.107
GTAACTAC	0.0907

Sequence	PBM E-score
TAGACCAA	0.121
CAATATTC	0.0479
ATTGCAAT	0.243
ATGTGCAC	0.0387
CATCTTAA	0.251
GTAATCGA	0.154
ATTAGTTC	0.158
ATCCCTGA	0.256
CTGGACCA	-0.0552
AACTTTGG	-0.0393
ATACATAA	0.0727
GGGCGTAC	0.0663
CGCGCGAG	0.245
ACCCACCC	0.243
AGCGCGGC	0.0579
GCGGCCAA	-0.133
AACCTGGC	-0.18
ATTATGCC	0.115
ACTGCTCT	0.00123
AAAGCCCG	-0.147
ATTTGTTC	0.272
CCTCTTGA	0.0273
AATCGAGG	0.248
CCGCTAAA	0.0162

Sequence	PBM E-score
AGGCCACA	-0.149
TCAACGGA	-0.0313
AACTGACT	-0.167
GTAGGCGA	0.0848
ATGGTTCG	0.109
AGATTCGA	0.0269
CCCTGTAA	0.294
GTCAGCAC	-0.0154
ATCCCGCA	0.08
GGAAATCA	-0.049
CCACTGTA	0.064
AACGCGGA	0.0806
TCCCAAAA	0.0584
CCCCTTGA	0.2
GATAGAGA	-0.0171
GCAGGGCC	0.101
CGATATAA	0.244
CTTACTAA	0.0213
TGACGTCA	0.279
CACGGGGC	-0.0105
CAAACAGC	0.00877
ACAATACA	0.148
ATTCGTTC	0.28
ATCTCGCC	0.0341

Sequence	PBM E-score
ACAGTTTA	-0.0808
AATCGGCG	0.0404
TAAATGCA	0.275
AGCCCTGA	0.0189
AGCAAAGA	-0.0188
AGCCTGGA	-0.0491
CACGTCCA	-0.177
AACCGCCG	-0.0452
CATATAAA	0.00613
ATCAATTC	0.107
CGTGCCAA	-0.033
GAATATTC	0.24
ACTAACGA	0.00448
GGCCAACC	0.0203
ATCAGATG	-0.0502
CCTTTAGA	-0.136
ACGTTTCC	-0.16
AGCGCGCG	0.274
AATGTTGA	-0.019
GGTGGGAA	-0.0571
GAGCGCGA	0.196
GTTTGCGA	0.0803
ACCATCAC	-0.0188
ATGAATGG	0.339

Sequence	PBM E-score
AGTGCAAA	0.258
ATCCCCAT	0.124
CGCGCAGC	0.0142
CACGCGGG	-0.0425
CATCTCAC	-0.0644
ACTTAGCT	-0.202
CAGCTCAC	-0.161
CACCATGA	-0.00138
AGTTTGGG	0.0374
AATGAACC	0.00986
AAGCCACC	-0.198
ACCAAGGA	-0.0125
ATTCAGGA	0.117
CGCCCTAA	-0.171
CGTAGATA	-0.0208
AAGATAGC	0.0443
ACAGCGAT	-0.201
CTCGCGAC	0.192
GCGTGAGA	0.297
ATACAAAC	0.258
AATGGCAT	0.26
ATTCGTTG	0.239

Reference: the supplement of paper PMC3334620
